Experimental data taken from PubChem BioAssay (NCATS).
Records with an inconclusive call do not appear. Unmarked numbers belong to inactive results. Activity calls are given as the source filed them. Calls come from the whole dose curve; as a rule, active = well fitted cell-killing curve with a large enough effect; inconclusive = small, poorly fitted or top-dose-only effect, or effect the other way; inactive = no such curve, though single readings can be large or run the other way.

Experiment: Quantitative High-Throughput drug screen in 47 multiple myeloma cell lines against the NCATS MIPE library collection: OCIMY7_PLB cell viability assay (AID 1918987); note: nearly all actives have a fitted effect of over 65% in size
Details: OCI-MY7 myeloma viability, CellTiter-Glo ATP, 48 h; series mostly up to 45.8 µM; viability (% of DMSO): at the top concentration
Source text: PI: Beverly A. Mock Ph.D.
Laboratory of Cancer Biology and Genetics,
Center for Cancer Research, National Cancer Institute,
National Institute of Health, Bethesda, Maryland
Drug resistance and disease progression are common in multiple myeloma (MM) patients, underscoring the need for new therapeutic combinations. […] We hypothesized that effective combinations would reduce MYC expression and enhance p16 activity. […] These preclinical data identify potentially useful drug combinations for evaluation in drug-resistant MM and reveal potential mechanisms of combined drug sensitivity.
Described herein is the primary MIPE qHTS used to cherrypick compounds. Validated compounds were then further tested for potential synergistic activiy.
[1] Peat TJ, Gaikwad SM, Dubois W, Gyabaah-Kessie N, Zhang S, Gorjifard S, Phyo Z, Andres M, Hughitt VK, Simpson RM, Miller MA, Girvin AT, Taylor A, Williams D, D'Antonio N, Zhang Y, Rajagopalan A, Flietner E, Wilson K, Zhang X, Shinn P, Klumpp-Thomas C, McKnight C, Itkin Z, Chen L, Kazandijian D, Zhang J, Michalowski AM, Simmons JK, Keats J, Thomas CJ, Mock BA. Drug combinations identified by high-throughput screening promote cell cycle transition and upregulate Smad pathways in myeloma. Cancer Lett. 2023 Aug 1;568:216284. doi: 10.1016/j.canlet.2023.216284. Epub 2023 Jun 24. PMID: 37356470; PMCID: PMC10408729.
SEQUENCE No. (e.g., 1, 2, 3, etc.); […] (e.g., Cells, Incubation, Reagent, etc.); VALUE and DESCRIPTION.
1; Cells; 5 uL; white, solid bottom 1536-well Greiner assay plate.
2; Compounds; 23 nL; Kalypsis pin tool (Wako USA) equipped with a 1536-well pin head to transfer to the assay plates.
3; Incubation; 48 hours; 37C incubation.
4; Reagent;5uL; CellTiter Glo (Promega).
5; Detector; 425V; Luminescence; Viewlux PerkinElmer.
NOTES (numbers refer to Sequence numbers above)
1. The cell-based screening methods employed in this study were like those previously published. Briefly, the corresponding myeloma cell lines were screened in 1,536-well plates with 500 cells, 5-uL per well for inhibition of cell viability (assessed by measuring ATP levels with CellTiterGlo).
2. NCATS MIPE 4.0 library of approved and investigational drugs were added using the Kalypsis pin tool. Wells treated with DMSO only for 100% viability and media only for 0% viability were used as controls.
3. The assay plates were covered and incubated for 48 hours in a 37C, 5% CO2 incubator with controlled humidity.
4. After 48 hours, CellTilter-GloTM luminescent substrate mix (Promega) reagent was added to the assay plate and plates we incubated for 5 min at room temperature.
5. Signal was measured as median relative luminescence units on a ViewLux (PerkinElmer) multiplate reader.
[1] Heske CM, Davis MI, Baumgart JT, Wilson K, Gormally MV, Chen L, Zhang X, Ceribelli M, Duveau DY, Guha R, Ferrer M, Arnaldez FI, Ji J, Tran HL, Zhang Y, Mendoza A, Helman LJ, Thomas CJ. Matrix Screen Identifies Synergistic Combination of PARP Inhibitors and Nicotinamide Phosphoribosyltransferase (NAMPT) Inhibitors in Ewing Sarcoma. Clin Cancer Res. 2017 Dec 1;23(23):7301-7311. doi: 10.1158/1078-0432.CCR-17-1121. Epub 2017 Sep 12. PMID: 28899971; PMCID: PMC6636827.
Potency is the fitted concentration of half-maximal effect.

SMILES	viability (% of DMSO)	Potency
Nc1ccn([C@@H]2O[C@H](CO)[C@@H](O)C2O)c(=O)n1 (stereo not given in full)	249%	
COc1cc(Nc2c(C#N)cnc3cc(OCCCN4CCN(C)CC4)c(OC)cc23)c(Cl)cc1Cl		0.743 µM (active)
Clc1ccc(C(Cn2ccnc2)OCc2ccc(Sc3ccccc3)cc2)c(Cl)c1 (stereo not given)		26.4 µM (active)
COc1cc2c(N3CCN(C(=O)Nc4ccc(OC(C)C)cc4)CC3)ncnc2cc1OCCCN1CCCCC1		16.6 µM (active)
COC(=O)C1=C(C)NC(C)=C(C(=O)OCCCN2CCC(c3ccccc3)(c3ccccc3)CC2)C1c1cccc([N+](=O)[O-])c1 (stereo not given)	165%	
CCN(CC)CCOc1ccc(Cc2ccccc2)cc1	198%	
Cc1cc(O)c2c(c1)C(=O)c1cc(O)cc(O)c1C2=O	163%	
N[C@@H](Cc1cc(I)c(Oc2cc(I)c(O)c(I)c2)c(I)c1)C(=O)O	134%	
NCCCCNCCCN		10.5 µM (active)
COc1c(O)cc2c(c1O)[C@@H]1O[C@H](CO)[C@@H](O)[C@H](O)[C@H]1OC2=O	150%	
O=C(O)c1cn(-c2ccc(F)cc2)c2cc(N3CCNCC3)c(F)cc2c1=O	145%	
COc1ccc2cc([C@H](C)C(=O)O)ccc2c1		33.2 µM (active)
CC(C)c1nc(CN(C)C(=O)N[C@H](C(=O)N[C@@H](Cc2ccccc2)C[C@H](O)[C@H](Cc2ccccc2)NC(=O)OCc2cncs2)C(C)C)cs1		20.9 µM (active)
O=C(c1ccccc1)c1ccc2n1CCC2C(=O)O (stereo not given)		7.43 µM (active)
Nc1ncn([C@H]2C[C@H](O)[C@@H](CO)O2)c(=O)n1		0.187 µM (active)
CN(C)c1ccc2nc3ccc(=[N+](C)C)cc-3sc2c1		2.35 µM (active)
CCN(CC)CCOc1ccc(Nc2ncc3cc(-c4c(Cl)cccc4Cl)c(=O)n(C)c3n2)cc1		1.48 µM (active)
Cn1c(NCCN(CCO)CCCc2ccc([N+](=O)[O-])cc2)cc(=O)n(C)c1=O	230%	
CN(C)c1ccc(O)c2c1C[C@H]1C[C@H]3[C@H](N(C)C)C(=O)C(C(N)=O)=C(O)[C@@]3(O)C(=O)C1=C2O		10.5 µM (active)
Cc1cc2cc3c(C)cc(=O)oc3c(C)c2o1		26.4 µM (active)

SMILES	viability (% of DMSO)	Potency
CS(=O)(=O)OCCCCOS(C)(=O)=O	140%	
O=C(O)c1cccnc1Nc1cccc(C(F)(F)F)c1	94.3%	
NC(=NCc1ccccc1)NC(=O)c1nc(Cl)c(N)nc1N		8.33 µM (active)
CCCCC(CC)COC(=O)C(C#N)=C(c1ccccc1)c1ccccc1 (stereo not given)	139%	
CCN(CC)C(=S)SSC(=S)N(CC)CC		0.001 µM (active)
Cc1ccc(C)c(OCCCC(C)(C)C(=O)O)c1		18.7 µM (active)
CC(C)(S)[C@@H](N)C(=O)O	149%	
Cc1c(C(=O)NN2CCCCC2)nn(-c2ccc(Cl)cc2Cl)c1-c1ccc(Cl)cc1		16.6 µM (active)
Oc1ccc(-c2nc(-c3ccc(F)cc3)c(-c3ccncc3)[nH]2)cc1		9.35 µM (active)
CC(C)c1ccc2oc3nc(N)c(C(=O)O)cc3c(=O)c2c1		18.7 µM (active)
Cc1cc(Cl)ccc1OCCCC(=O)NO		0.59 µM (active)
O=c1ccc2ccc(O)c(O)c2o1		8.33 µM (active)
Cc1ccc(S(=O)(=O)NC(=O)NN2CC3CCCC3C2)cc1 (stereo not given)		20.9 µM (active)
Cc1cccc(C)c1OCC(=O)N[C@@H](Cc1ccccc1)[C@@H](O)C[C@H](Cc1ccccc1)NC(=O)[C@H](C(C)C)N1CCCNC1=O		11.8 µM (active)
CC(C)c1ccc2c(c1)c(SC(C)(C)C)c(CC(C)(C)C(=O)O)n2Cc1ccc(Cl)cc1		14.8 µM (active)
Cc1cc(C2CCCCC2)n(O)c(=O)c1		7.43 µM (active)
COC1=C(OC)C(=O)C(CCCCCCCCCCO)=C(C)C1=O		16.6 µM (active)
O=C(NCC1CCCCN1)c1cc(OCC(F)(F)F)ccc1OCC(F)(F)F (stereo not given)		7.43 µM (active)
NNc1nncc2ccccc12	196%	
CCOC(=O)C(C)Oc1cccc2c(=O)n(CC(=O)Nc3ccc4c(c3)OCCO4)ccc12 (stereo not given)	182%	
